Here are results for 16 compounds from ChEMBL document CHEMBL4513145, “CO-ADD screening of Biotechnology Research Centre (C.R.B.t) (Algeria) compounds”.

Structures are written as SMILES. Values joined by “and” are separate entries in the source; they are usually repeats but may differ in a detail not shown here. Equal values may be shown once. Results with a measured potency or affinity are listed apart.

The test system of assay [1] is Staphylococcus aureus. As to conditions: Concentration 32 ug.mL-1, ASSAY_TEST Inhibition of Bacterial Growth, detection method Absorption (OD600), MEDIA CAMHB, plate type 384well, NBS, CORNING #3640, time 18 hr.
The test system of assay [2] is Escherichia coli. Conditions: Concentration 32 ug.mL-1, ASSAY_TEST Inhibition of Bacterial Growth, detection method Absorption (OD600), MEDIA CAMHB, plate type 384well, NBS, CORNING #3640, time 18 hr.

For the compound `CC1C(O)N(C(=O)OC(C)(C)C)N(S(=O)(=O)c2ccc([N+](=O)[O-])cc2)C1C` (configuration not stated), the results for the Inhibition in assay [1] and in assay [2] were 14.48% and -1.81%, respectively.
`Cc1ccc(S(=O)(=O)N2CC(Cc3ccccc3)C(=O)N2S(=O)(=O)c2ccc(C)cc2)cc1` (configuration not stated): the Inhibition – broadly, the relative decrease from the control value, in per cent – is -1.12% and 2.54% in assay [1] (32 ug/mL); -8.26% and -4.89% in assay [2] (32 ug/mL).
Consider `CC1CN(S(=O)(=O)c2ccc([N+](=O)[O-])cc2)N(C(=O)OC(C)(C)C)C1=O` (configuration not stated), for which the Inhibition in assay [1] (32 ug/mL) is 12.53% and 22.23% and 12.31%; in assay [2] (32 ug/mL) it was -2.77% and -4.85% and -5.54%.
Consider `CC1CN(C(=O)OCc2ccccc2)OC1=O` (configuration not stated), for which the Inhibition in assay [1] (32 ug/mL) is 5.54% and 4.49% and 4.77%; in assay [2] (32 ug/mL), -4.89% and -2.17% and -2.01%.
With `O=C(OCc1ccccc1)N1CC(Cc2ccccc2)C(O)O1` (configuration not stated), the Inhibition is given as 13.58% in assay [1] and -3.12% in assay [2].
For `CC(C)(C)OC(=O)N1C(=O)C(Cc2ccccc2)CN1S(=O)(=O)c1ccc([N+](=O)[O-])cc1` (configuration not stated), the Inhibition was 9.07% and 7.14% and -8.81% in assay [1] (32 ug/mL); -5.13% and -6.6% and -4.72% in assay [2] (32 ug/mL).
With `O=C1ON(C(=O)OCc2ccccc2)CC1Cc1ccccc1` (configuration not stated), the Inhibition in assay [1] (32 ug/mL) is 5.51% and 8.05%; in assay [2] (32 ug/mL) it was -4.21% and -4.06%.
As for `CCCCCCCC1CN(S(=O)(=O)c2ccc(C)cc2)N(S(=O)(=O)c2ccc(C)cc2)C1O` (configuration not stated), the figures for the Inhibition in assay [1] and in assay [2] were 7.71% and -1.55%, respectively.
`CC1CN(S(=O)(=O)c2ccc([N+](=O)[O-])cc2)N(C(=O)OC(C)(C)C)C1O` (configuration not stated): the Inhibition in assay [1] is given as 60.53%; in assay [2], -0.56%.
For `CC(C)(C)OC(=O)N1C(O)C2CCCC2N1S(=O)(=O)c1ccc([N+](=O)[O-])cc1` (configuration not stated) the same measures were -6.71% and -4.07%.
The matching figures for `CC1CN(C(=O)OCc2ccccc2)OC1O` (configuration not stated): 2.79% and -4.78%.
On to `Cc1ccc(S(=O)(=O)N2CC(C)C(=O)N2S(=O)(=O)c2ccc(C)cc2)cc1` (configuration not stated), for which the Inhibition is 12.43% and 4.65% in assay [1] (32 ug/mL); -5.27% and -6.97% in assay [2] (32 ug/mL).
As for `CCCCCCCC1CN(S(=O)(=O)c2ccc(C)cc2)N(C(=O)OC(C)(C)C)C1O` (configuration not stated), the Inhibition in assay [1] is 6.71%; in assay [2], -7.16%.
The matching figures for `O=C(OCc1ccccc1)N1OC(O)C2CCCCC21` (configuration not stated): 6.89% and -5.21%.
For `CCCCCCCC1CN(S(=O)(=O)c2ccc(C)cc2)N(C(=O)OC(C)(C)C)C1=O` (configuration not stated) the same measures were 0.71% and -11.74%.
With `CC(C)(C)OC(=O)N1C(O)C(Cc2ccccc2)CN1S(=O)(=O)c1ccc([N+](=O)[O-])cc1` (configuration not stated), the Inhibition in assay [1] (32 ug/mL) is 11.9% and 5.44% and 15.35%; in assay [2] (32 ug/mL) it was 1.32% and -2.18% and -0.91%.
